Inconclusive results are not listed. The source made the active and inactive calls. The calls were made as follows: active = hit-call score of the fitted dose curve at least 0.9, where 1 is the maximum; inconclusive = response in the unintended direction; inactive = score below 0.9.
The compounds below were run against Estrogen receptor (Homo sapiens) (UniProt P03372) (assay: ATG_ERa_TRANS: Attagene TRANS-FACTORIAL HepG2 Assay for human Estrogen Receptor alpha (ERa) (AID 2282970)). Conditions: HepG2 Attagene TRANS ERa GAL4 reporter, mRNA.
Chain of Estrogen receptor (Homo sapiens) (P03372 whole entry, looked up, the tested form may be a part): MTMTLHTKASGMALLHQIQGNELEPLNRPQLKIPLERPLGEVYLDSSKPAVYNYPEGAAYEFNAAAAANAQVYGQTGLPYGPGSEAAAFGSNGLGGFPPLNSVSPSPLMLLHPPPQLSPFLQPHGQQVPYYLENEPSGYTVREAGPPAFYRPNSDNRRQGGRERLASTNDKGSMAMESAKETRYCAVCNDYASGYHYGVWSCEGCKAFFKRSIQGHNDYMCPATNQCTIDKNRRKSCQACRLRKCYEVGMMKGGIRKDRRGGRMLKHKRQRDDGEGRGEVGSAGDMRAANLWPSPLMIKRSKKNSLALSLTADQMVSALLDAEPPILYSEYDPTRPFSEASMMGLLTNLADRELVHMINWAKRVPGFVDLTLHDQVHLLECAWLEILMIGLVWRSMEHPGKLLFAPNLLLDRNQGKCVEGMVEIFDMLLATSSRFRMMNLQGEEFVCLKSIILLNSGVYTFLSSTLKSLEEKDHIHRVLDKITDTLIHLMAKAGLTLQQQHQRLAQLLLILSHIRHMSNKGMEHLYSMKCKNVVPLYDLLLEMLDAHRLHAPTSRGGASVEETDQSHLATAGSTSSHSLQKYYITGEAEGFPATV
Description: ATG_TRANS is a cell-based, multiplexed-readout assay that uses HepG2, a human liver cell line, with measurements taken at 24 hours after chemical dosing in a 24-well plate.ATG_ERa_TRANS is one of 30 assay component(s) measured or calculated from the ATG_TRANS assay. It is designed to make measurements of mRNA induction, a form of inducible reporter, as detected with fluorescence intensity signals by Reverse transcription polymerase chain reaction (RT-PCR) and Capillary electrophoresis technology.Data from the assay component ATG_ERa_TRANS was analyzed into 1 assay endpoint. This assay endpoint, ATG_ERa_TRANS, was analyzed in the positive analysis fitting direction relative to DMSO as the negative control and baseline of activity. Using a type of inducible reporter, measures of mRNA for gain-of-signal activity can be used to understand the reporter gene at the transcription factor-level as they relate to the gene ESR1. Furthermore, this assay endpoint can be referred to as a primary readout, because this assay has produced multiple assay endpoints where this one serves a reporter gene function. To generalize the intended target to other relatable targets, this assay endpoint is annotated to the nuclear receptor intended target family, where the subfamily is steroidal.
Human liver HepG2 cells are transiently transfected with multiple reporter transcription units (MRTUs) in 6-well plates using FuGene 6 reagent (Roche; 3 ml FuGene/1 mg DNA). The MRTU constructs are regulated by a cis-regulating element (promoter). […] A major difference between the CIS and TRANS system is that in CIS activities of endogenous TFs are measured, whereas the TRANS assay evaluates changes in activities of exogenous, chimeric NR-Gal4 proteins. […] At the end of 24 hour incubation, total RNA was isolated using TriZol reagent (Invitrogen). The isolated RNA is then reverse-transcribed using oligo(dT) primer and Mo-MLV reverse transcriptase (Invitrogen) with DNAse I (Ambion) treatment for 30 min. The one-tenth of the produced cDNA was amplified by PCR using Taq DNA polymerase (Invitrogen) and two reporter sequence-specific primers. The PCR products were fluorescently labeled by primer extension with 6-arboxyfluorescein (6-FAM) 5'-labeled reporter sequence-specific primer (2 min at 95 C, 20 s at 68 C and 10 min at 72 C) and these products were digested with 5U of HpaI (New England Biolabs) for 2h at 37 C. […] The raw capillary electrophoresis data was processed using Attagraph software (Attagene).
With `CC(C)c1cc(C(C)C)cc(C(C)C)c1` the AC50 was 58.9 µM (active). For `C[Si](C)(C)N[Si](C)(C)C`, the outcome was “inactive”. In the case of `CC1(C)CCC[C@]2(C)[C@H]3CC(=O)O[C@]3(C)CC[C@@H]12`, the AC50 is reported as 2.7 µM (active). `CC(C)CC(=O)OCc1ccccc1` was tested, and the outcome was “inactive”. With `NNS(=O)(=O)c1ccc(Oc2ccc(S(=O)(=O)NN)cc2)cc1` the outcome was “inactive”. `CCC[Si](OC)(OC)OC` was tested, and the outcome was “inactive”. `CC/C=C\C/C=C\C/C=C\CCCCCCCC(=O)OC` was tested, and the outcome was “inactive”. With `CC(=O)C(C)C` the outcome was “inactive”. With `CCCC=C(C=O)CC` the outcome was “inactive”. In the case of `C=CCNCC=C`, the outcome is reported as “inactive”. For `CO[Si](CCCS)(OC)OC`, the outcome was “inactive”. For `CC(C=O)c1ccccc1` (stereo not given), the outcome was “inactive”. `O=C(C=Cc1ccccc1)OCCc1ccccc1` was tested, and the AC50 was 29.4 µM (active). For `CCCCCCCOC(=O)c1ccc(O)cc1`, the AC50 was 8.4 µM (active). For `CCOC(=O)[C@H](O)[C@@H](O)C(=O)OCC`, the outcome was “inactive”. `CCOC(=O)C1=NN(c2ccc(Cl)cc2Cl)C(C)(C(=O)OCC)C1` (stereo not given) was tested, and the outcome was “inactive”. `CC1=NN(c2ccc(S(=O)(=O)O)cc2)C(=O)C1N=Nc1ccccc1` (stereo not given) was tested, and the outcome was “inactive”. In the case of `CCC(C)(O)CCCC(C)C` (stereo not given), the outcome is reported as “inactive”. `CC(C)(c1ccccc1)c1ccc(Nc2ccc(C(C)(C)c3ccccc3)cc2)cc1` was tested, and the outcome was “inactive”. In the case of `CCCCCCCCCCCCC`, the outcome is reported as “inactive”. `CC(=O)OCc1ccccc1` was tested, and the outcome was “inactive”. For `Fc1ccc(Br)cc1`, the AC50 was 79.7 µM (active). `CCCCC1CCC(=O)O1` (stereo not given) was tested, and the outcome was “inactive”. For `c1ccc(Nc2cccc3ccccc23)cc1`, the AC50 was 2.75 µM (active). With `Oc1ccccc1Cc1ccccc1O` the AC50 was 18.1 µM (active). With `CC(C)(C)NC(=O)[C@H]1CC[C@H]2[C@@H]3CC[C@H]4NC(=O)C=C[C@]4(C)[C@H]3CC[C@]12C` the outcome was “inactive”. In the case of `C[N+](C)(C)CCCNS(=O)(=O)C(F)(F)C(F)(F)C(F)(F)C(F)(F)C(F)(F)C(F)(F)C(F)(F)C(F)(F)F`, the outcome is reported as “inactive”. `CC(C)c1cccc(C(C)C)c1N` was tested, and the outcome was “inactive”. `CC(=O)OC/C=C(/C)CCC=C(C)C` was tested, and the outcome was “inactive”. In the case of `O=C(O)/C=C/c1ccccc1`, the AC50 is reported as 61.7 µM (active). For `C=C[C@@]1(C)CC(=O)[C@]2(O)[C@@]3(C)[C@@H](O)CCC(C)(C)[C@@H]3[C@H](O)[C@H](OC(C)=O)[C@@]2(C)O1`, the AC50 was 2.1 µM (active). With `COC(C=C(C)CCC=C(C)C)OC` the outcome was “inactive”. For `COC(Cc1ccccc1)OC`, the outcome was “inactive”. With `CCC(=O)C1CC(C(C)C)CC=C1C` (stereo not given) the outcome was “inactive”. `CC(C)(CO)COC(=O)C(C)(C)CO` was tested, and the outcome was “inactive”. `CC(CCC(=O)O)(c1ccc(O)cc1)c1ccc(O)cc1` was tested, and the AC50 was 16.4 µM (active). With `O=C(Oc1ccccc1)c1ccccc1O` the outcome was “inactive”. With `CCCCCCCCC(CO)CCCCCC` (stereo not given) the outcome was “inactive”. With `CCCc1ccc(O)c(OC)c1` the outcome was “inactive”. With `CCCCC(=O)O` the outcome was “inactive”.

From PubChem BioAssay (EPA / NIEHS)
